Source: PubChem BioAssay (NCI)
This is part of a sample that, as a whole, favours compounds with a hit. Of some 79,000 tested, about 15% had one in any assay. No stated cut-off is given here; in the data, active means growth inhibition above about 70%; inactive means the rest. Where a SMILES comes first, the peptide text is derived from it. The star is where a group is joined. Cbz = O=C(OCc1ccccc1)*

Legend:
[1] = NCI Yeast Anticancer Drug Screen. Data for the rad50 strain (AID 155);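 further: 0% = growth of vehicle-only cultures of the same strain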; details: S. cerevisiae rad50 strain growth inhibition; at 50.0 µM; stronger effect = higher value
Procedure, shortened: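 Growth of the mutant yeast was measured after compound exposure and referenced to vehicle-treated cultures.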

[2] = NCI Yeast Anticancer Drug Screen. Data for the mec2-1 strain (AID 157); details: S. cerevisiae mec2-1 strain, at 50.0 µM, stronger effect = higher value
Procedure, shortened: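 Test agents were screened against the mec2-1 yeast strain, with defined DNA repair or cell cycle alteration. Growth was scored as inhibition against vehicle-only controls.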

[3] = NCI Yeast Anticancer Drug Screen. Data for the sgs1 mgt1 strain (AID 161);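 further: 0% = growth of cultures given vehicle only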; details: S. cerevisiae sgs1 mgt1 strain, at 50.0 µM, stronger effect = higher value
Procedure, shortened: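 Read-out: growth inhibition vs vehicle controls. Cells: mutant yeast strain deficient in DNA damage repair.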

[4] = NCI Yeast Anticancer Drug Screen. Data for the cln2 rad14 strain (AID 165);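 further: 0% = growth equal to vehicle treated cultures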; details: S. cerevisiae cln2 rad14 strain, at 50.0 µM, stronger effect = higher value
Procedure, shortened: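 Growth of compound-exposed yeast (cln2 rad14 genotype) measured and expressed as inhibition relative to vehicle.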

[5] = NCI Yeast Anticancer Drug Screen. Data for the bub3 strain (AID 167); details: S. cerevisiae bub3 mutant strain, at 50.0 µM, stronger effect = higher value
Procedure, shortened: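 Whole-cell yeast assay. The mutant strain was incubated with compounds, and growth inhibition was determined by comparison with vehicle-treated cells.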

[6] = NCI Yeast Anticancer Drug Screen. Data for the mlh1 rad18 strain (AID 175); details: S. cerevisiae mlh1 rad18 strain growth inhibition; at 50.0 µM; stronger effect = higher value
Procedure, shortened: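 In this whole-cell yeast screen, a strain with altered DNA damage repair is challenged with compound, and its growth is measured against matched vehicle-treated controls.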

Measured: growth inhibition

Oc1ccccc1C=Nc1ccc(Cl)cn1
inactive: [1] 17.2% | [2] 15.2% | [3] 16.2% | [4] 21.6% | [5] 18.9% | [6] 20.8%

CCCCCCCCCCCCOC1OC(COC(C)=O)C(OC(C)=O)C(OC(C)=O)C1OC(C)=O (stereo unspecified) (tested in a mixture with another compound)
inactive: [1] -7.9% | [2] -15.4% | [3] -15.6% | [4] -22.2% | [5] -2.45% | [6] -14.4%

O=C1NCC2(CCN(Cc3ccccc3)CC2)N1c1ccccc1
inactive: [1] 7.6% | [2] 3.05% | [3] 2.4% | [4] 4.85% | [5] -13.1% | [6] 13.7%

COC(C)CCOC(=O)c1cccc(C)c1 (stereo unspecified)
inactive: [1] 9% | [2] -6.8% | [3] 3.8% | [4] -24% | [5] 24.8% | [6] 1.9%

CN(C)CC(CN(C)C)C(=O)c1ccc(OC2OC(CO)C(O)C(O)C2O)cc1 (stereo unspecified)
inactive: [1] -4.95% | [2] -3.15% | [3] -18.4% | [4] 5.15% | [5] -9.35% | [6] 2.05%

Nc1ccc2ccsc2c1
inactive: [1] 1.6% | [2] -22.7% | [3] 26.2% | [4] 17.1% | [5] 12.9% | [6] 35.5%

O=C1CSC(=S)N1c1ccco1
inactive: [1] 3.4% | [2] -20.1% | [3] 17.9% | [4] 20.7% | [5] -13.1% | [6] 2.85%

CSCCCNC(=O)c1csc(-c2csc(CCNC(=O)[C@@H](NSc3ccccc3[N+](=O)[O-])[C@@H](C)O)n2)n1
inactive: [1] 0.15% | [2] 6.05% | [3] 1.3% | [4] -22.1% | [5] 0.95% | [6] 18.9%

OCc1c(CO)c(-c2ccc(Cl)cc2)n2c1CCC2
inactive: [1] 29.4% | [2] -15% | [3] 8.4% | [4] 29.2% | [5] -6.35% | [6] 34.5%

Cc1ccc(S(=O)(=O)N/N=C(\C(=O)c2ccccc2)c2ccccc2)cc1
inactive: [1] 45% | [2] 18.2% | [3] 39.4% | [4] 28.1% | [5] 23.6% | [6] 36.6%

Cc1ccc2ccccc2c1CP(=O)(O)O
inactive: [1] -18.9% | [2] -11.1% | [3] -10.4% | [4] -10.6% | [5] 15.2% | [6] -31.4%

O=S(=O)(c1ccccc1)N1CCCN(S(=O)(=O)c2ccccc2)CC1
inactive: [1] -11.9% | [2] -0.45% | [3] 2.15% | [4] 3.1% | [5] 3.35% | [6] 0.7%

O=C1C2=C(c3ccccc31)C(c1ccc([N+](=O)[O-])cc1)NC(=S)N2 (stereo unspecified)
inactive: [1] 5.6% | [2] 8.7% | [3] 1.8% | [4] 9.8% | [5] -3.6% | [6] 32.5%

CN1Cc2ccccc2[C@H]2C(c3ccccc3)=NN(c3ccccc3)[C@H]21
inactive: [1] 39.6% | [2] 26.9% | [3] 59.2% | [4] 9.6% | [5] 41.2% | [6] 37.2%

CCCCC(C(C)=O)C(=O)CC (stereo unspecified)
inactive: [1] 26.4% | [2] -25% | [3] 8.8% | [4] -23.2% | [5] -20.5% | [6] 13.1%

CC(NC(=O)OCc1ccccc1)C(=O)NC(CO)C(N)=O (stereo not drawn) (Cbz-Ala-Ser-NH2; configuration not given here)
inactive: [1] 6.15% | [2] -6.5% | [3] -0.25% | [4] 19.2% | [5] 5.95% | [6] 8.1%

O=C(NNC(=O)c1ccc(Cl)cc1Cl)c1ccc2ccccc2c1
inactive: [1] 9.4% | [2] -42% | [3] -14.4% | [4] 6% | [5] -0.1% | [6] -0.55%

CCCCc1c2c(nc3c1CCCC3O)CCCC2 (stereo unspecified)
inactive: [1] -40.4% | [2] -63% | [3] -13.9% | [4] 13.2% | [5] -8.1% | [6] -23.9%

NC(CC1C=CC=CC1)C(=O)O (stereo unspecified)
inactive: [1] 0.6% | [2] 3.15% | [3] 8.35% | [4] -6% | [5] -4.05% | [6] -4.85%

CCC1(CC)COC2(CCC(C)CC2)OC1
inactive: [1] -6.4% | [2] -2.95% | [3] -5.05% | [4] -16.1% | [5] -14.7% | [6] 7.5%

O=C1CSC(=S)N1c1ccccc1
inactive: [1] 2.2% | [2] -3.8% | [3] -3.6% | [4] -4.75% | [5] 0.8% | [6] 2.9%

CCc1ccc(C(O)C(=O)O)cc1 (stereo unspecified)
inactive: [1] 4.6% | [2] 7.95% | [3] -1.6% | [4] 3.85% | [5] -2.7% | [6] -3.75%

CC(C)OC(=O)N1C(=O)C2C3CCC(O3)C2C1=O (stereo unspecified)
inactive: [1] 9.2% | [2] 8.25% | [3] 15.2% | [4] 10.4% | [5] 9.65% | [6] 16.1%

NC(=O)c1cn2ccccc2c1[N+](=O)[O-]
inactive: [1] 8.25% | [2] 27.6% | [3] 3.35% | [4] -20.2% | [5] 2.8% | [6] 5.2%

NC(=O)c1nc(C2OC(CO)C(O)C2O)cs1 (stereo unspecified)
inactive: [1] -0.7% | [2] -1.2% | [3] -2.25% | [4] -27.9% | [5] 6.75% | [6] 0.15%

Cc1ccccc1N=Nc1c(C)nc(N)nc1-c1ccccc1
inactive: [1] 1% | [2] 8.6% | [3] 6.2% | [4] -12.6% | [5] -14.5% | [6] 12.2%

COC(=O)CC(=O)c1cccc([N+](=O)[O-])c1
inactive: [1] 8.95% | [2] -22.1% | [3] -3.15% | [4] 16.5% | [5] -26.8% | [6] 0.15%

COc1ccc(Oc2nc(=O)n3ccccc3n2)cc1
inactive: [1] -13.4% | [2] 0.65% | [3] -14.6% | [4] -12.6% | [5] 9.45% | [6] -20.7%

O=C1c2ccccc2C(=O)c2c(Nc3ccc(Nc4cccc5c4C(=O)c4ccccc4C5=O)c4c3C(=O)c3ccccc3C4=O)cccc21
inactive: [1] -28.4% | [2] -39% | [3] 4.7% | [4] -3.2% | [5] -19.3% | [6] -26.8%

Nc1cc(Cl)cc(S(=O)(=O)O)c1O
inactive: [1] 1.9% | [2] -0.05% | [3] -2.95% | [4] -65.9% | [5] 9.05% | [6] -13.9%

NC(CSC(c1ccccc1)(c1ccccc1)c1ccccc1)C(=O)OC(c1ccccc1)c1ccccc1 (stereo unspecified)
inactive: [1] 19.3% | [2] -7% | [3] 29.6% | [4] -44.5% | [5] -18.7% | [6] 22.2%

CC(=O)Nc1ccccc1C(C)=O
inactive: [1] 5.45% | [2] -7.25% | [3] -10.2% | [4] 10% | [5] -8.05% | [6] 4.85%

Cc1cccc(Cl)c1NC(=O)NCCCN1CCOCC1
inactive: [1] 2.8% | [2] -14.9% | [3] 6.2% | [4] 14.1% | [5] -1.75% | [6] 6.45%

CCCCNC(C(=O)c1ccc(N(C)C)cc1)c1ccccc1 (stereo unspecified)
inactive: [1] 3.7% | [2] -10.6% | [3] -3.1% | [4] -8.15% | [5] 2.95% | [6] -13.9%

COc1ccc(C2CN=NN2c2ccc([N+](=O)[O-])cc2)cc1 (stereo unspecified)
inactive: [1] -18.4% | [2] -16.6% | [3] -9.15% | [4] 28.2% | [5] 46.1% | [6] -18%

CC(=O)NC(CO)C(=O)NC(Cc1ccc(O)cc1)C(=O)NCC(N)=O (stereo not drawn) (Ac-Ser-Tyr-Gly-NH2; configuration not given here)
inactive: [1] -26.7% | [2] -23.5% | [3] -9.4% | [4] 18.8% | [5] 10.9% | [6] -6.8%

O=C(O)CN(CC(=O)O)CC(=O)O
inactive: [1] -9.7% | [2] -23.6% | [3] -34.4% | [4] -11.8% | [5] -17.1% | [6] 32.1%

C=CCC(C(=C)C)(C(=O)OCC)C(=O)OCC
inactive: [1] -23.4% | [2] -24.6% | [3] -32.6% | [4] -6.8% | [5] -25.4% | [6] -31.9%

CCCN1CCc2c([nH]c3cc(OC)ccc23)C1C (stereo unspecified)
inactive: [1] 27.9% | [2] -4.15% | [3] -5.05% | [4] 1.9% | [5] 7.35% | [6] 3.2%

CON(C)c1nc(N(C)OC)nc(N(C)OC)n1
inactive: [1] -8.05% | [2] -48.2% | [3] -28.8% | [4] 7.85% | [5] -22.9% | [6] -12.5%

c1ccc(SCCc2ccncc2)cc1
inactive: [1] 25.1% | [2] 23.8% | [3] 29.7% | [4] -9.65% | [5] 3.85% | [6] 19.6%
